An excerpt weighted towards active compounds, which were near 17% of everything screened.
ClpP mod – qHTS Assay for Activators of ClpP; Potency, µM (doses to about 57.5 µM); ATP-dependent Clp protease proteolytic subunit (Bacillus subtilis (strain 168)), P80244; purified B. subtilis ClpP, FRET peptide cleavage, 20 min; 1.9% of 340,000 active; AID 651965, 2013; active = well fitted falling curve with a large enough effect; inconclusive = small, poorly fitted or top-dose-only effect; inactive = no such curve, though single readings can be large or run the other way; also: the source files actives as falling curves though it sought activators and does not explain the sign; nearly all actives have a fitted effect of over 65% in size
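Buffer: 100 mM Tris/HCl pH8, 100 mM KCl, 0.05% low protease BSA, 2.5% glycerol, 0.01% Tween-20. ClpP 10 microg/mL final; 20 min RT; delta FRET normalized to ADEP and DMSO controls.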
DT40 TDP1 CPT – DT40-hTDP1 cell growth loss with CPT; chicken DT40 Tdp1-/-;hTDP1 cells + 20 nM CPT, ATP luminescence, 48 h; 12% of 420,000 active; Potency, µM (series often up to 46.2 µM), actives largely listed as inhibitors; also: nearly all actives have a fitted effect of over 55% in size
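Cell growth measured by CellTiter-Glo luminescence after a minimum 48 h, 37 C compound exposure with 20 nM CPT in Tdp1-knockout DT40 cells stably expressing hTDP1, seeded 400/well; qHTS titration format.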
TDP1 cell noCPT – qHTS for Inhibitors of human tyrosyl-DNA phosphodiesterase 1 (TDP1): qHTS in cells in absence of CPT | DT40 Tdp1-/- hTDP1 cells, no CPT, ATP luminescence, 48 h | 15% of 420,000 active | Potency, µM (top dose mostly 46.2 µM), usual class: inhibitors; also: nearly all actives have a fitted effect of over 55% in size
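Compound effects on proliferation are scored in DT40 Tdp1-/-;hTDP1 cells in the absence of CPT. ATP levels (CellTiter-Glo luminescence) are recorded after a ≥48 hr, 37 °C incubation.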
TDP1 block – inhibitors of human tyrosyl-DNA phosphodiesterase TDP1 | Q9NUW8 | recombinant TDP1, AlphaScreen DNA substrate cleavage | Potency, µM (highest dose often 130 µM), most hits filed as inhibitors | 0.28% of 350,000 active | AID 485290; also: nearly all actives have a fitted effect of over 40% in size
Target sequence (Q9NUW8 whole entry, looked up): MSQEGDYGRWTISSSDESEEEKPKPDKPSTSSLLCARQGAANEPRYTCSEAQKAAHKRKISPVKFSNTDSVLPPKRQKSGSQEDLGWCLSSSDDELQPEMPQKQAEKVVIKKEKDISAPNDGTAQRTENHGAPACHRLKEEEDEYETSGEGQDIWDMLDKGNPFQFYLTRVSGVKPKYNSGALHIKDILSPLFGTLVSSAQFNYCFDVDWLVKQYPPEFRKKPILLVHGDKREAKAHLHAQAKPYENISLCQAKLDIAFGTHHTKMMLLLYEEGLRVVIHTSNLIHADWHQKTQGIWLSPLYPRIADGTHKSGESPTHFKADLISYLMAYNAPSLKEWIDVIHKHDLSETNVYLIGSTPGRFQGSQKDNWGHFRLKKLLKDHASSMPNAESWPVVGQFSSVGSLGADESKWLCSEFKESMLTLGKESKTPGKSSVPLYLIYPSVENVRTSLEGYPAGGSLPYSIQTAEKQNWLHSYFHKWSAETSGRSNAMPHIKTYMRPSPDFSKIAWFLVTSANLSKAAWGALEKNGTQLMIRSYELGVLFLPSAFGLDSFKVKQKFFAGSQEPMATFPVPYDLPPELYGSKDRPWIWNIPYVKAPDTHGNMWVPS
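Signal: AlphaScreen proximity between streptavidin donor and anti-FITC acceptor beads on intact substrate. Reaction: Tdp1 1 nM, substrate 15 nM final, 5 min RT after 15 min compound preincubation.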
A number is an active result; i = inactive; ? = inconclusive; nt = no result given; ! = a repeat was not active; [ ] = another dose, or the depositor's remark. Unless noted, calls follow the shape of the dose curve; as a rule, active = well fitted curve in the direction sought with a large enough effect; inconclusive = small, poorly fitted or top-dose-only effect, or another doubt; inactive = no such curve, though single readings can be large; an effect the other way counts as inactive or inconclusive.

SMILES | ClpP mod | DT40 TDP1 CPT | TDP1 cell noCPT | TDP1 block
CC(C)Cn1c(N)c(C(=O)COC(=O)CCc2nc3ccccc3s2)c(=O)n(C)c1=O | nt | ? | 15µM | i
Cc1ccc(NC(=O)CCN2CCC(Cc3ccccc3)CC2)cc1 | nt | i | ? | nt
O=C1CC[C@@H]2C[C@@]3(C[C@@H]4CCN1[C@H]24)Nc1cc([N+](=O)[O-])ccc1NC3=NCc1ccccc1 | i | ? | ? | nt
Cc1ccc(S(=O)(=O)Nc2ccc3nc(C)sc3c2)c(C)c1 | i | ? | 15µM | i
CN(CC(=O)Nc1ccccc1N1CCOCC1)S(=O)(=O)c1ccc(F)cc1 | i | 18µM | 18µM | i
Cc1ccc(C(=O)Nc2ccc3oc(-c4ccc(C(C)(C)C)cc4)nc3c2)cc1 | i | ? | 8.2µM | i[12.3 µM]
O=C(Nc1ccc2oc(-c3ccncc3)nc2c1)c1ccc(F)cc1 | i | i | i | 79µM
COc1ccc(-c2cc(C(=O)N(C)Cc3ccccc3F)c3ccccc3n2)cc1OC | ? | ? | 18.4µM | i
Cc1ccccc1Nc1c(-c2ccc(Cl)s2)nc2cccc(C)n12 | i | 8.2µM | ? | i[12.3 µM]
Cc1ccc(NC(=O)CCCn2c(=O)c3cccn3c3ccccc32)c(Cl)c1 | i | 15µM | 12µM | i
COc1ccc(NC(=O)CN(C)C(=O)/C=C/c2ccc(S(=O)(=O)N3CCCCCC3)cc2)cc1 | i | ? | 18.4µM | nt
O=C(C(Sc1ccccc1)c1ccccc1)N1CCN(c2ccccc2F)CC1 (stereo unspecified) | i | ? | 23µM | i
CCN(CC)c1ccc(CNCc2cccs2)cc1 | i | 16µM | 21µM | i
COc1ccc(/C=N/Nc2ncnc3c2[nH]c2ccccc23)c(OC)c1OC | i | i | i | i
Cc1cc2c(cc1C)NC(c1c(C)n(C)n(-c3ccccc3)c1=O)C1=C(CC(C)(C)CC1=O)N2 (stereo unspecified) | i | 16.4µM | ? | i
O=C(c1ccoc1)N1CCN(c2cc(-c3cccnc3)nc3cc(-c4cccc(Cl)c4)nn23)CC1 | i | 18µM | 7.3µM | nt
N#Cc1cc2cc3c(cc2nc1N1CCCCC1)OCCO3 | i | ? | ? | i
CC(=O)Nc1ccc(S(=O)(=O)NCCC(=O)N2CCN(C(c3ccccc3)c3ccccc3)CC2)cc1 | i | ? | 16.4µM | nt
Cc1cc(-c2ccc(S(=O)(=O)Nc3ccc(Cl)cc3)cc2)on1 | i | 16µM | 18µM | i
C=CCOc1ccc(CNn2c(C)n[nH]c2=S)cc1OC | i | i | i | i
Cc1ccc(C(C)C)c2oc(=O)cc(-c3ccc(-c4ccc(C(F)(F)F)cc4)cc3)c12 | i | 14.6µM | 20.6µM | i
COC(=O)[C@]1(Cc2ccccc2)N[C@H](CN(C)C(=O)Nc2ccccc2)[C@@H]2C(=O)N(Cc3ccccc3)C(=O)[C@@H]21 | i | ? | ? | i
CCN(CC)C(=O)COc1ccc2oc(-c3ccco3)cc(=O)c2c1 | i | i | i | nt
CCn1c2ccccc2c2cc(NC(=O)N3CCCCC3)ccc21 | i | 18µM | 23µM | nt
CN1CCN(CCC(=O)N/N=C/c2cc3c(cc2[N+](=O)[O-])OCO3)CC1 | i | i | i | i
SMILES | ClpP mod | DT40 TDP1 CPT | TDP1 cell noCPT | TDP1 block
O=C(COc1cccc(Cl)c1)Nc1ccc2c(c1)CCC2 | i | i | i | i
Nc1ccc(C(=O)O)cc1S(=O)(=O)O | nt | ? | 5.8µM | i
Cc1nc2ccc(NC(=S)N3CCN(c4ccccn4)CC3)cc2nc1C | i | i | i | i
COc1ccc(Nc2nc3c(S(=O)(=O)c4ccccc4)nnn3c3ccc(Cl)cc23)cc1OC | i | i | i | i
COc1cccc(C(C)=C2SC(=S)NC2=O)c1 | i | i | i | nt
Clc1ccccc1-c1nc(-c2ccccc2)n[nH]1 | i | ? | ? | i
COc1cc(C(=O)Nc2ccc3nc(N4CCN(C)CC4)cc(C)c3c2)cc(OC)c1OC | i | ? | ? | nt
CCCCCCCCCCCCC/C=C/[C@@H](O)[C@H](CO)N(C)C | nt | i[4.12 µM] | i[4.12 µM] | i
CC(=O)c1cccc(-c2ccc3c(c2)C(C)(Cc2ccccc2C#N)C(=O)N3)c1 (stereo unspecified) | i | 16.4µM | ? | nt
C=CCn1c(C)nc2c(cnn2-c2ccccc2)c1=O | nt | i | i | nt
CCN(c1ccccc1)S(=O)(=O)c1nnc(NC(=O)COc2ccc(OC)cc2)s1 | i | i | i | i
COc1ccc(/C=C/c2c(-c3ccc(OC)cc3)sc3ccc(N4CCOCC4)cc23)cc1 | ? | i | i | nt
O=C(COc1ccccc1[N+](=O)[O-])NCC1(N2CCOCC2)CCCCC1 | i | ? | 21µM | i
O=C(CN(Cc1ccc(Cl)cc1)C(=O)CNS(=O)(=O)c1ccc(F)cc1)NCC1CCCO1 (stereo unspecified) | nt | i | i | nt
COCCN(C(=O)Cc1cccs1)C(C(=O)NCc1ccc(OC)cc1)c1ccc(C)cc1 (stereo unspecified) | i | ? | ? | i
CCCCNC(=O)c1ccccc1C(=O)NCCCC | i | 29.1µM | 29.1µM | i
Cc1cc(C)c2sc(N(CCCN(C)C)C(=O)c3ccc(S(=O)(=O)N4CCCc5ccccc54)cc3)nc2c1 | i | 10µM | 9.2µM | i
O=C1c2cccc([N+](=O)[O-])c2C(=O)N1CCO | i | i | i | i
COC(=O)c1cc2nc(-c3ccc(OC)cc3)cc(C(F)(F)F)n2n1 | i | i | i | i
CC(=O)[C@]1(O)Cc2c(O)c3c(c(O)c2[C@@H](O[C@H]2C[C@H](N)[C@H](O)[C@H](C)O2)C1)C(=O)c1ccccc1C3=O | i | 0.146µM | 0.0073µM | i
C=C1NN(Cc2ccccc2)C(=O)N1c1ccc(OC)cc1 | i | i | i | nt
